# From PubChem BioAssay (NCATS)
# Records with an inconclusive call do not appear. Active and inactive are the calls of the source. Unless noted, calls follow the shape of the dose curve; as a rule, active = well fitted curve in the direction sought with a large enough effect; inconclusive = small, poorly fitted or top-dose-only effect, or another doubt; inactive = no such curve, though single readings can be large; an effect the other way counts as inactive or inconclusive.
# How the values were obtained:
# [1] = target: Cytochrome P450 2D6 (Homo sapiens) (UniProt P10635); experiment: Cytochrome P450 family 2 subfamily D member 6 (CYP2D6) small molecule antagonists: luciferase biochemical (cell-free) qHTS assay (AID 1645840; active = well fitted curve in the direction sought with a large enough effect in the repeat runs; an effect the other way counts as inactive or inconclusive; also: nearly all actives have a fitted effect of over 55% in size; also: potency is read from the fitted curve at half-maximal effect; as to activity change, negative = inhibition: % is scaled to controls: 0 for no effect and ±100 for the full control effect)
# Chain of Cytochrome P450 2D6 (Homo sapiens) (P10635 whole entry, looked up): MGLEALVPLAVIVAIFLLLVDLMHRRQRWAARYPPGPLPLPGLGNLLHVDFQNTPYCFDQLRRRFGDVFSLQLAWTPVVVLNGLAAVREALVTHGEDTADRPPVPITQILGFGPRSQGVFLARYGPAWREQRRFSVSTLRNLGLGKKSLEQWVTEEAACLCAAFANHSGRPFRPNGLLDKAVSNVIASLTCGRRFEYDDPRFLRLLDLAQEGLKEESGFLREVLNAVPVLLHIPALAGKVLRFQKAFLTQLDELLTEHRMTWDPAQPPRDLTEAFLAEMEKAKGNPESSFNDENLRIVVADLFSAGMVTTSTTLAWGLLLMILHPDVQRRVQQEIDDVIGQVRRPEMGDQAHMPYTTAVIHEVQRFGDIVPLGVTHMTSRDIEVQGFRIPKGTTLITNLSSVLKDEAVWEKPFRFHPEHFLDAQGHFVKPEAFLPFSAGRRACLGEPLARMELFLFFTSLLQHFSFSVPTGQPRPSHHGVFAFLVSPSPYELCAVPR
# Outline: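 P450-Glo luminescent screen: recombinant CYP2D6 enzyme–proluciferin substrate mix preincubated with compound 10 min at room temperature, then NADPH regeneration added for 1 h at room temperature. Detection reagent added for 20 min; luciferin light read as relative luminescence units.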
# [2] = target: Cytochrome P450 2C9 (Homo sapiens) (UniProt P11712); experiment: Cytochrome P450 family 2 subfamily C member 9 (CYP2C9) small molecule antagonists: luciferase biochemical (cell-free) qHTS assay (AID 1645842; active = well fitted curve in the direction sought with a large enough effect in the repeat runs; an effect the other way counts as inactive or inconclusive; also: nearly all actives have a fitted effect of over 55% in size; also: potency is read from the fitted curve at half-maximal effect; as to activity change, negative = inhibition: % is scaled to controls: 0 for no effect and ±100 for the full control effect)
# Chain of Cytochrome P450 2C9 (Homo sapiens) (P11712 whole entry, looked up): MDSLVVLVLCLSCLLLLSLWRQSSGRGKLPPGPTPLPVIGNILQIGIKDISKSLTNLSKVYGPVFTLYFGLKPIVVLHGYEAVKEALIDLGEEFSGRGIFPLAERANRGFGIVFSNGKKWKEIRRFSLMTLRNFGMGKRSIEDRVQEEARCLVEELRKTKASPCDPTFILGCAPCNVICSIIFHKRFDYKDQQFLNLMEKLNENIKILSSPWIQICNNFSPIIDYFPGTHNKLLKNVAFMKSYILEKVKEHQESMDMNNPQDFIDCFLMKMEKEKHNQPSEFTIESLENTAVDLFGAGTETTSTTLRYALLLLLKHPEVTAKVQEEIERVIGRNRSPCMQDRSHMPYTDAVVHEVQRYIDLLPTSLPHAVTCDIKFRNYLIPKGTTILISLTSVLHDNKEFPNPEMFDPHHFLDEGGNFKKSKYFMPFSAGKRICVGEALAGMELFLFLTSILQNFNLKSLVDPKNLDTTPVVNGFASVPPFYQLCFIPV
# Outline: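 Luminescence, after 20 min with luciferin detection reagent, reflected CYP2C9 turnover during a 1 h NADPH-driven reaction at 37C. Enzyme-substrate mix contained 0.4% bovine serum albumin and was preincubated with compound 10 min at room temperature.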
# [3] = test system: SKOV3; experiment: Primary qHTS to identify gynecologic anti-cancer compounds using libraries of approved drugs and bioactive compounds (AID 1345084); conditions: Gynecologic cancer cell panel viability, ATPlite luminescence, 48 h; series mostly up to 57.5 µM; also: nearly all actives have a fitted effect of over 55% in size; also: potency is read from the fitted curve at half-maximal effect; as to activity change, negative = cytotoxicity: % is scaled to controls: 0 for no effect and ±100 for the full control effect
# Outline: (§1)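 Five-point cytotoxicity, 48 h drug exposure at 37 C, 5% CO2, on cells seeded 16 h beforehand. ATP content read by ATPlite luminescence.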
# [4] = test system: Tov-21-G; experiment: as above; conditions: Gynecologic cancer cell panel viability, ATPlite luminescence, 48 h; series mostly up to 57.5 µM
# Outline: as §1
# [5] = test system: CAOV3; experiment: as above; conditions: Gynecologic cancer cell panel viability, ATPlite luminescence, 48 h; series mostly up to 57.5 µM
# Outline: as §1
# [6] = test system: PA-1; experiment: as above; conditions: Gynecologic cancer cell panel viability, ATPlite luminescence, 48 h; series mostly up to 57.5 µM
# Outline: as §1
# [7] = Primary redox qHTS assay for identification of artifact compounds. (AID 1845223);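 also: 0% = DMSO and 100% = reference compound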
# Outline: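 Amplex Red (25 uM) and HRP (250 mU/mL) in HBSS, with compounds for 15 min, then 250 uM DTT for 30 min, room temperature, dark. Fluorescence 525/598 nm read; normalized to DMSO and 10 uM DA3003; Hill fit.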
# [8] = target: Catechol O-methyltransferase (Homo sapiens) (UniProt P21964); experiment: Confirmatory Screen for Target Class Profiling of Small Molecule Inhibitors of Methyltransferases (AID 1745852); conditions: MTase-Glo luminescence, SAH detection, recombinant enzyme; measured here: COMT max response; stronger effect = lower value; as to activity change, negative = inhibition: % is scaled to controls: 0 for no effect and ±100 for the full control effect
# Chain of Catechol O-methyltransferase (Homo sapiens) (P21964 whole entry, looked up): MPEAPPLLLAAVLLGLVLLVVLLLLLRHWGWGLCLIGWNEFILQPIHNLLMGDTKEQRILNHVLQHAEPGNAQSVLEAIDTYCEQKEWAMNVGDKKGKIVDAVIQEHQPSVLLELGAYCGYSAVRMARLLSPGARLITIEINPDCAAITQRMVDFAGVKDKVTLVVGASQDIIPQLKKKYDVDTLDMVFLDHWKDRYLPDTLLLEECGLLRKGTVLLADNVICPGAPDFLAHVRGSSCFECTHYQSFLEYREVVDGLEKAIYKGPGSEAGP
# [9] = target: Guanidinoacetate N-methyltransferase (Homo sapiens) (UniProt Q14353); experiment: as above; conditions: activity change, negative = inhibition: at 57.3 µM (top of the series) unless noted
# [10] = target: Nicotinamide N-methyltransferase (Homo sapiens) (UniProt P40261); experiment: as above; conditions: MTase-Glo luminescence, SAH detection, recombinant enzyme; measured here: NNMT max response; stronger effect = lower value
# Chain of Nicotinamide N-methyltransferase (Homo sapiens) (P40261 whole entry, looked up): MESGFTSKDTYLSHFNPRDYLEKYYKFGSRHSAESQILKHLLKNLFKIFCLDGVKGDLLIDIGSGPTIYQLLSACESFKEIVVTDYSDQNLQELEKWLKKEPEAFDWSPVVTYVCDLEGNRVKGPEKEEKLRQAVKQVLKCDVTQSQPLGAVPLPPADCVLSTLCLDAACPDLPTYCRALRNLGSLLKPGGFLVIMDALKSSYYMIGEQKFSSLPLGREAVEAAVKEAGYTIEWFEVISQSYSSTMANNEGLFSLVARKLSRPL
# [11] = target: Phenylethanolamine N-methyltransferase (Homo sapiens) (UniProt P11086); experiment: as above; conditions: MTase-Glo luminescence, SAH detection, recombinant enzyme; measured here: PNMT max response; stronger effect = lower value
# Chain of Phenylethanolamine N-methyltransferase (Homo sapiens) (P11086 whole entry, looked up): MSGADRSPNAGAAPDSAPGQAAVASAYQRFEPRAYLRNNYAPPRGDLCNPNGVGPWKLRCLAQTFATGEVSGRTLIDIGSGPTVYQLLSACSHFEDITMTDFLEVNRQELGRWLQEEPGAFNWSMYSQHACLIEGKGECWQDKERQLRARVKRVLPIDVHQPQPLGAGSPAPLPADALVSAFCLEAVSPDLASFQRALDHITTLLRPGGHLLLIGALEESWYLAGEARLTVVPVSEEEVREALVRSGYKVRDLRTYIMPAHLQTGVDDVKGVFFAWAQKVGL
# [12] = qHTS to identify inhibitors of the type 1 interferon - major histocompatibility complex class I in skeletal muscle: primary screen against the NCATS Mechanism Interrogation Plate v5.0 (MIPE) Libary (AID 1347411); also: nearly all actives have a fitted effect of over 65% in size; also: potency is read from the fitted curve at half-maximal effect;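 as to activity change, negative = inhibition: plate controls were vehicle for no effect and reference inhibitor for full effect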
# Outline: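 Luminescence from HiBiT-tagged endogenous HLA-B*08:01 served as the MHC class I read-out. CRISPR-engineered C25cl48 human myoblasts received 4.0 ng/ml IFN-beta plus compound for 24 hrs, with an 11-point, 1:3 series topping at 46 uM final.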
# [13] = P-glycoprotein substrates identified in KB-3-1 adenocarcinoma cell line, qHTS therapeutic library screen (AID 1346986); also: nearly all actives have a fitted effect of over 60% in size;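 also: potency is read from the fitted curve at half-maximal effect; potency is for cytotoxicity meaning loss of cell viability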
# Outline: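 Cells seeded 500/well in DMEM/10% FCS; compounds pinned in dose-response; 72 h incubation; CellTiter-Glo added, 5 min, luminescence. KB-8-5-11 run ±tariquidar to test reversal of P-gp resistance.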
# [14] = Drug repurposing screens with cells derived from glioblastoma tumor samples (AID 1345199); conditions: GBM patient neurospheres viability, ATP luminescence, 48 h; also: nearly all actives have a fitted effect of over 40% in size; also: potency is read from the fitted curve at half-maximal effect
# Outline: (§2)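 Four patient lines of CD133+ GBM neurospheres were screened at several concentrations; hits were retested in those lines plus three slower-growing GBM lines, using 48-hour treatment and ATP-based viability.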
# [15] = qHTS assay to identify inhibitors of the type 1 interferon - major histocompatibility complex class I in skeletal muscle: Counter screen cell viability and HiBit confirmation (AID 1347412); conditions: iHSKM muscle cells + IFN-b, HiBiT or CellTiter-Glo, 24 h; also: nearly all actives have a fitted effect of over 60% in size; also: potency is read from the fitted curve at half-maximal effect
# Outline: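 Myoblasts (C25cl48, HLA-B HiBiT) seeded in medium without dexamethasone, IFN-b 4 ng/ml added except unstimulated columns; 1 hr later compounds pinned (12-pt 1:3, top 46 uM final). Incubated 24 hrs, lysed 10 min, luminescence measured.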
# [16] = target: Luciferin 4-monooxygenase (Photinus pyralis) (UniProt P08659); experiment: Biochemical firefly luciferase enzyme assay for NPC (AID 624030);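 also: purified P. pyralis luciferase at 10 nM with luciferin and ATP substrate; 0% = DMSO and -100% = full luciferase inhibition by PTC124 control; nearly all actives have a fitted effect of over 70% in size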
# Chain of Luciferin 4-monooxygenase (Photinus pyralis) (P08659 whole entry, looked up): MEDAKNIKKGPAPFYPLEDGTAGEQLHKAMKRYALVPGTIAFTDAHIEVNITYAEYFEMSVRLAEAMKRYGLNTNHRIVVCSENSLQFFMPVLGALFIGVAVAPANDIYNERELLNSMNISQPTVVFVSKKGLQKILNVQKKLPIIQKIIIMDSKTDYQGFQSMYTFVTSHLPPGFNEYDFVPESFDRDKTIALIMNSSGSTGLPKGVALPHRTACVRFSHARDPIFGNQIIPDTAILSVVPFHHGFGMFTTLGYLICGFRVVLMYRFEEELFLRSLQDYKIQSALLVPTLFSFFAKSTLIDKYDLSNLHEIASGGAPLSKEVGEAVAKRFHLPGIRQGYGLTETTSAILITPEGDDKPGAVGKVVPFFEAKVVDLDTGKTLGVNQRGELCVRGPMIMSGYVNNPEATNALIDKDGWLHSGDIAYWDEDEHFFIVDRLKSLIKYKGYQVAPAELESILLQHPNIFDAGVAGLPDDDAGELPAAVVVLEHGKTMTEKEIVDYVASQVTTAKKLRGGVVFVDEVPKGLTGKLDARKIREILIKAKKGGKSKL
# Outline: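 Direct inhibition of firefly luciferase enzyme (10 nM final, 50 mM Tris Acetate) assessed by luminescence within 5 minutes. Percent activity scaled between DMSO and PTC124 positive control, with concentration-effect curves classified by fit quality and response.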
# [17] = test system: astro; experiment: Drug repurposing screens with cells derived from glioblastoma tumor samples (AID 1345199); conditions: viability, ATP luminescence, 48 h; series mostly up to 45.9 µM; also: nearly all actives have a fitted effect of over 40% in size; also: potency is read from the fitted curve at half-maximal effect
# Outline: as §2
# [18] = at 45.9 µM (top of the series), tumour line D
# [19] = at 46.1 µM (top of the series), tumour line C
structure (smiles),measurement,setting,value
COc1cc(N2CCN(C)CC2)ccc1Nc1nccc(-c2cn(C)c3cnccc23)n1,Potency,[1],inactive
same,Potency,[2],inactive
same,Potency,[3],12.6 µM (active)
same,Potency,[4],inactive
N#Cc1ccc2c(c1)CCN(CCC1CCC(NC(=O)c3ccnc4ccccc34)CC1)C2 (centres undefined),Potency,[5],inactive
same,Potency,[6],inactive
same,Potency,[3],22.4 µM (active)
same,Potency,[4],inactive
Fc1ccc(C2CCNC[C@H]2COc2ccc3c(c2)OCO3)cc1 (some centres undefined),Potency,[7],inactive
same,Potency,[6],inactive
CC1CCC2(NC1)OC1CC3C4CC=C5CC(O[C@@H]6O[C@H](CO)[C@@H](O[C@@H]7O[C@@H](C)[C@H](O)[C@@H](O)[C@H]7O)[C@H](O)[C@H]6O[C@@H]6O[C@@H](C)[C@H](O)[C@@H](O)[C@H]6O)CCC5(C)C4CCC3(C)C1C2C (some centres undefined),"activity change, negative = cytotoxicity",[4],-23.3% [at 11.6 µM] (inactive)
COC1CC(=O)C23C(=O)NC(CC(C)C)C2C(C)C(C)=CC3/C=C(\C)CCC(O)C1O (centres undefined),Potency,[7],inactive
same,Potency,[3],inactive
same,Potency,[4],inactive
CCN1CCC[C@@H]1CNC(=O)c1ccc2c(c1)NC(=O)/C(=C/c1ccccc1F)S2,Potency,[2],12 µM (active)
same,activity,[8],-24.5%
same,"activity change, negative = inhibition",[9],-8.4%
same,activity,[10],-32%
same,activity,[11],-20.2%
same,Potency,[7],inactive
same,Potency,[4],inactive
c1ccc(Cn2c(-c3ccc(OCC(C4CCNCC4)n4c(-c5ccccc5)nc5ccccc54)cc3)nc3ccccc32)cc1 (centres undefined),activity,[8],-14.2%
same,"activity change, negative = inhibition",[9],-5.98%
same,activity,[10],-61.3%
same,activity,[11],-1.77%
same,Potency,[7],inactive
same,Potency,[6],inactive
same,Potency,[4],inactive
C=CC(=O)Nc1cccc(Nc2nc(Nc3ccc(Oc4ccnc(C(=O)NC)c4)cc3)ncc2F)c1,Potency,[12],18.6 µM (active)
same,Potency,[2],1.51 µM (active)
same,activity,[8],-5.97%
same,"activity change, negative = inhibition",[9],-5.15%
same,activity,[10],-53.4%
same,activity,[11],-10.6%
same,Potency,[7],inactive
COc1ccccc1-c1cc(Nc2cccc(CS(N)(=O)=O)c2)ncn1,Potency,[13],11.6 µM (active)
same,Potency,[1],inactive
same,Potency,[2],9.52 µM (active)
same,Potency,[7],inactive
same,Potency,[6],22.4 µM (active)
CCOc1cc(CNC2CCCC2)cc(Cl)c1OCc1ccc(Cl)cc1,Potency,[2],19 µM (active)
same,Potency,[7],inactive
same,Potency,[5],22.4 µM (active)
CCCc1c(C(C)C)nc(C(C)C)c([C@@H](C)O)c1-c1ccc(F)cc1O,Potency,[1],2.39 µM (active)
same,Potency,[2],4.77 µM (active)
same,Potency,[7],inactive
same,Potency,[6],inactive
same,Potency,[4],inactive
COc1ccc(NC(=O)N2CCc3c2ccc2ccccc32)cc1N1CCN(C)CC1,Potency,[1],19 µM (active)
same,Potency,[7],inactive
same,Potency,[4],inactive
CN(C)CCCCCCNC(=O)c1cccc(-c2cc(O)c3ncccc3c2)c1,activity,[8],-95.5%
same,"activity change, negative = inhibition",[9],6.43%
same,activity,[10],-1.3%
same,activity,[11],4.93%
same,Potency,[5],inactive
same,Potency,[3],inactive
Cc1c(C(=O)NCCCO)cnn1-c1nc(-c2cccc(C(F)(F)F)c2)cs1,Potency,[2],2.39 µM (active)
same,Potency,[6],inactive
same,Potency,[4],inactive
CC1(C)CC[C@]2(C(=O)OC3OC(CO)C(O)C(O)C3O)CC[C@]3(C)C(=CCC4[C@@]5(C)CC[C@H](OC6OC(C(=O)O)C(O)C(O)C6O)C(CO)(CO)C5CC[C@]43C)[C@@H]2C1 (some centres undefined),redox activity (% of DA3003),[7],7.5% [at 11.5 µM] (inactive)
same,Potency,[6],3.16 µM (active)
same,"activity change, negative = cytotoxicity",[4],-29.8% [at 11.6 µM] (inactive)
COc1ccc(-c2cc(C(O)C3CCCCN3)c3ccccc3n2)cc1 (centres undefined),Potency,[2],10.7 µM (active)
same,Potency,[7],inactive
same,Potency,[3],28.2 µM (active)
CCOC(=O)c1cnn(-c2ccc(NC(=O)C(Cl)=C(Cl)Cl)cc2)c1C(F)(F)F,Potency,[1],15.1 µM (active)
same,Potency,[2],6.74 µM (active)
same,Potency,[7],inactive
same,Potency,[5],6.31 µM (active)
CC(C)COc1ccc(CNC(=O)N(Cc2ccc(F)cc2)C2CCN(C)CC2)cc1,Potency,[1],5.35 µM (active)
same,Potency,[7],inactive
same,Potency,[4],inactive
O=C(Nc1ncc(SCCN2CCCC2)s1)C1(c2ccc(S(=O)(=O)C3CC3)cc2)CC1C1CCCCC1 (centres undefined),Potency,[2],19 µM (active)
same,Potency,[4],inactive
CC[C@@H](C)[C@H]1C(=O)O[C@H](C(C)C)C(=O)N(C)[C@@H](C(C)C)C(=O)O[C@H](C(C)C)C(=O)N(C)[C@@H](C(C)C)C(=O)O[C@H](CC(C)C)C(=O)N1C,Potency,[7],inactive
C/C1=C2N=C(/C=C3N=C(/C(C)=C4\[N-]C(C(CC(N)=O)C4(C)CCC(=O)NCC(C)OP(=O)([O-])OC4C(CO)OC(n5cnc6cc(C)c(C)cc65)C4O)C4(C)N=C1C(CCC(N)=O)C4(C)CC(N)=O)C(CCC(N)=O)C\3(C)C)C(CCC(N)=O)C/2(C)CC(N)=O.[CH3-].[Co+3] (centres undefined),"activity, negative = cell killing",[14]; [18],-36.9% (inactive)
CC(=O)Nc1nc2c(Oc3cc(-c4ccc(C(F)(F)F)cc4)ncn3)cccc2s1,Potency,[2],10.7 µM (active)
same,Potency,[7],inactive
same,Potency,[4],22.4 µM (active)
Cc1ccc2c(Nc3ccc(Cl)cc3)nccc2c1Nc1ncccc1-c1ncnc2nc[nH]c12,Potency,[2],12 µM (active)
same,Potency,[3],15.8 µM (active)
OC(CNCCc1c[nH]c2ccccc12)Cn1c2ccccc2c2ccccc21 (centres undefined),Potency,[2],0.952 µM (active)
same,Potency,[6],inactive
same,Potency,[4],inactive
O=C(O)c1ccc(O)c2ncc(N3CCCN(CCc4cccc5ccccc45)CC3)cc12,activity,[8],15.8%
same,"activity change, negative = inhibition",[9],8.48%
same,activity,[10],-19.7%
same,activity,[11],-64.3%
C=C1C(=O)O[C@H]2[C@H]1[C@@H](OC(=O)/C(C)=C\C)C[C@]1(C)O[C@@H]1[C@H]1O[C@H]1C(=C)[C@H]2O,Potency,[6],12.6 µM (active)
COc1cc(F)ccc1-c1ncnc(Nc2cccc(CS(C)(=N)=O)c2)n1 (centres undefined),Potency,[13],1.46 µM (active)
same,Potency,[12],2.34 µM (active)
same,Potency,[15]; HiBiT,0.991 µM (active)
same,"activity change, negative = inhibition","[15]; Viability, at 45.9 µM (top of the series)",-16.3% (inactive)
CC1(C)N=C(N)N=C(N)N1c1ccc(Cl)cc1,Potency,[16],inactive
same,Potency,[17],inactive
C[C@@H]1N=C(N)NC(N(C)C)=N1,Potency,[13],inactive
same,Potency,[12],inactive
CCOC(=O)CN[C@@H](C(=O)N1CC[C@H]1C(=O)NCc1ccc(/C(N)=N/O)cc1)C1CCCCC1,Potency,[16],inactive
same,"activity, negative = cell killing","[14]; at 45.9 µM (top of the series), tumour line B",-9.76% (inactive)
same,"activity, negative = cell killing",[14]; [18],-14.5% (inactive)
same,"activity, negative = cell killing","[14]; at 46 µM (top of the series), tumour line A",-18.3% (inactive)
same,"activity, negative = cell killing",[14]; [19],-15.2% (inactive)
same,Potency,[17],inactive
CCCCCCCCCCCCCCCCSCC(COC)COP(=O)([O-])OCC[N+](C)(C)C (centres undefined),Potency,[16],inactive
same,"activity, negative = cell killing",[14]; [18],-10.7% (inactive)
same,"activity, negative = cell killing",[14]; [19],5.78% (inactive)
same,Potency,[14]; tumour line A,22.4 µM (active)
same,Potency,[17],inactive
